# According to ChEMBL document CHEMBL4513216, “Probing the Open Global Health Chemical Diversity Library for Multistage-Active Starting Points for Next-Generation Antimalarials” (ACS Infect Dis, 2020):
# Screen size: about 68,000 compounds; about 2,700 (4%) showed an effect of 50% or more. What follows is part of a selection rich in strong results, with near analogues and random picks from the rest.
# Tested on: Plasmodium berghei
# Experiment: Screen against P. berghei liver stage (PbLuc), transformed with Luciferase, at 2uM
# Assay type: functional, HepG2
# Details: tested at 2 uM
row,Compound,INHIBITION [%]
1,CCOCc1ccc(CNC(=O)N2CCC(C(N)=O)C2)cc1 (stereo not drawn),47.23
2,COc1cccc(C2CC(=O)Nc3c2c(=O)n(C)c2ncnn32)c1 (stereo not drawn),15.49
3,CN(C)C(=O)c1cccc(CN2CCN(CCO)CC2)c1,54.99
4,CC(C)(C)CC(=O)NC[C@H]1OC[C@@H](NCc2ccccn2)[C@@H]1O,16.43
5,Cc1nc2n(n1)CC(NCC(=O)NCC1(c3ccccc3)CC1)CC2 (stereo not drawn),58.69
6,CN(C)C(=O)Cc1ccccc1NCc1nc(Cc2ccccc2)no1,-12.95
7,O=c1[nH]c2nc(NCC3CCCO3)ncc2c(=O)n1-c1ccc(F)cc1 (stereo not drawn),24.34
8,NC(=O)CC1CCCN(c2cncc(OCc3ccccc3)n2)C1 (stereo not drawn),31.78
9,Cc1cn2c(n1)C(CNCc1ccc(C)s1)CCC2 (stereo not drawn),-35.26
10,Cc1c(C(=O)NCCC(=O)N2CCOCC2)sc2ccc(F)cc12,-6.64
11,CN(C)C(=O)c1cc2c(nc1NCC1CC1)CCNCC2,43.06
12,CCOC(=O)c1n[nH]cc1CN1CCOC(Cc2ccccc2)C1 (stereo not drawn),-30.18
13,Cc1noc(C)c1CN1CCOC2(CCCN(c3nncs3)C2)C1 (stereo not drawn),31.96
14,Fc1ccc(CN2CCCC(c3cc4ncccc4[nH]3)C2)cc1 (stereo not drawn),-6.41
15,Cc1cccc2[nH]cc(CC(=O)N3CCC(Nc4cccnn4)CC3)c12,64.16
16,CC(C)Oc1ncnc2c1CCN(Cc1ccc(F)cc1)CC2,1.08
17,Cc1nc(SC2CCN(c3sccc3C#N)C2=O)oc1C (stereo not drawn),32.26
18,COc1c(CNC(c2ccccc2)c2ccc(F)cc2)c(C)nn1C (stereo not drawn),13.67
19,Fc1cccnc1O[C@H]1CN(Cc2ccoc2)[C@@H]2CCCO[C@H]12,-0.18
20,CC1CCN(C(=O)[C@@H]2C[C@@H]3CCN(Cc4nccs4)C[C@H]3O2)CC1,31.76
21,O=c1[nH]c(-c2ccc(F)c(F)c2)nc2c1CCNC2,-18.12
22,CN(C)C(=O)CN1CC[C@H]2[C@H]1CCN2c1ncccn1,22.18
23,CC(=O)Nc1ccc(CNc2ccn(Cc3ccccc3)n2)cc1,35.56
24,Cc1cc(C(=O)N2CCCC(O)(CN3CCCC3)C2)ccc1Cl (stereo not drawn),19.36
25,Fc1ccc2c(c1)C1(CCNCC1)CC2NC1CC1 (stereo not drawn),21.32
26,COc1c(C)cnc(CN(C)C2CCCCC2)c1C,11.8
27,O=C(NCCCO)Nc1cnc2cc(Cl)ccc2c1O,47.4

row,Compound,INHIBITION [%]
1,CC(C)(C)c1nnc(CN2CCCC(Cn3cncn3)C2)o1 (stereo not drawn),15.31
2,CC(=O)c1c(F)cccc1NCC(O)c1ccc(F)c(F)c1 (stereo not drawn),4.26
3,c1cnn(Cc2ccc(CN3CCC4(CCNCC4)C3)cc2)c1,56.79
4,COCCN1CCCC2(CCN(c3nccc4ccccc34)C2)C1=O (stereo not drawn),50.61
5,COCCN(C)C[C@@H]1CN(C(=O)c2sc3ccccc3c2C)C[C@@H]1CO,25.45
6,CC1(NC(=O)CC2CCc3ccccc32)CCOCC1 (stereo not drawn),60.15
7,CCc1nc(C2CCCN(C(=O)NC(C)C)C2)no1 (stereo not drawn),9.82
8,CN(C(=O)CC1=CCCCC1)C1CCCN(C2Cc3ccccc3C2)C1 (stereo not drawn),-12.75
9,Clc1ccccc1C1(c2ccnc(C3CCCC3)n2)CCNCC1,11.94
10,O=C(NCC1CCCN1Cc1ccccc1)NCC1(O)CCC1 (stereo not drawn),-19.78
11,CC(=O)N1CCN(C(=O)CN2CCc3c(ncn3C3CC3)C2)CC1,37.52
12,CCC1c2ccsc2CCN1Cc1cc2c(cc1OC)OCCO2 (stereo not drawn),10.03
13,CCCNC(=O)CN1CCOC(c2ccc(Br)cc2)C1 (stereo not drawn),15.82
14,Cc1nc(COC[C@@H]2CC[C@H]3[C@H](CCN3c3ncccn3)O2)cs1,-8.23
15,CSCC(CCO)NC(=O)c1cccc(C)c1Cl (stereo not drawn),-5.44
16,Cc1ccc2oc(=O)n(CC(=O)N3CCC4(CC3)CN(C)C(=O)O4)c2c1,-55.13
17,CCCc1cc(=O)[nH]c(-c2ccccc2CN(C)CCC(C)C)n1,-4.05
18,Cc1cc(N2CCC3(CCC(=O)N(CCO)C3)CC2)nc(N(C)C)n1,19.59
19,O=C(N[C@@H]1CN(Cc2ccccc2)C[C@@H]2CCCO[C@@H]21)C1CC1,50.9
20,CSc1ccc(C(C)NC(=O)c2cc(C)on2)cc1 (stereo not drawn),-121.09
21,COc1ccc(-c2ccc(C(=O)O)c(F)c2)c(F)c1,17.01
22,Cc1nn(C)c(N(C)C)c1CNCc1cccnc1OC(C)C,53.98
23,CNc1oc(COc2ccc3c(c2)OCO3)nc1C#N,-6.53
24,Cc1ncsc1CCN(C)C(=O)CN1CC2(CCCC2)CC1=O,52.3
25,O=C(Nc1cccnc1)[C@@H]1C[C@H]2OCC[C@H]2N(Cc2ccsc2)C1,-83.74
26,CCc1c(C)nc(SCc2ccccn2)[nH]c1=O,50.67
